Laboratory results from PubChem BioAssay AID1159580 (chemical genetic matrix, 2015).
The whole screen tested about 5,500 compounds, of which about 2,000 (36%) were called active. Another 18% or so got no clear call; they are omitted. Rule as the data show it: active = normalized growth mostly below about 0.91 (no sharp cut-off); inconclusive = no clear call, values can overlap the other calls; inactive = mostly above about 0.92. This is one part of the list.

Assay: chemical genetic growth profiling, strain panel (AID 1159580);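 also: tested at 20 µM; growth read once vehicle control cultures reached saturation at 30 °C; 1 = growth at the plate median or of vehicle wells; lower values mean less growth of the strain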
Conditions: growth OD
[1] = S. cerevisiae deletion strains, locus YBR021W, strain FUR4, stronger effect = lower value
[2] = S. cerevisiae deletion strains, locus YBR229C, strain ROT2, stronger effect = lower value
[3] = S. cerevisiae deletion strains, locus YCL029C, strain bik1, stronger effect = lower value
[4] = S. cerevisiae deletion strains, locus YDL035C, strain GPR1, stronger effect = lower value
[5] = S. cerevisiae deletion strains, locus YDL074C, strain BRE1, stronger effect = lower value
[6] = S. cerevisiae deletion strains, locus YDL101C, strain DUN1, stronger effect = lower value
[7] = S. cerevisiae deletion strains, locus YDL185W, strain tfp1, stronger effect = lower value
[8] = S. cerevisiae deletion strains, locus YDL192W, strain arf1, stronger effect = lower value
[9] = S. cerevisiae deletion strains, locus YDR101C, strain arx1, stronger effect = lower value
[10] = S. cerevisiae deletion strains, locus YDR162C, strain NBP2, stronger effect = lower value
[11] = S. cerevisiae deletion strains, locus YDR318W, strain mcm21, stronger effect = lower value
[12] = S. cerevisiae deletion strains, locus YDR388W, stronger effect = lower value
[13] = S. cerevisiae deletion strains, locus YDR502C, strain sam2, stronger effect = lower value
[14] = S. cerevisiae deletion strains, locus YER110C, stronger effect = lower value
[15] = S. cerevisiae deletion strains, locus YER155C, strain BEM2, stronger effect = lower value
[16] = S. cerevisiae deletion strains, locus YER167W, strain BCK2, stronger effect = lower value
[17] = S. cerevisiae deletion strains, locus YGL078C, strain dbp3, stronger effect = lower value
[18] = S. cerevisiae deletion strains, locus YGL086W, strain mad1, stronger effect = lower value
[19] = S. cerevisiae deletion strains, locus YGL248W, strain PDE1, stronger effect = lower value
[20] = S. cerevisiae deletion strains, locus YGR078C, strain PAC10, stronger effect = lower value
[21] = S. cerevisiae deletion strains, locus YGR135W, strain pre9, stronger effect = lower value
[22] = S. cerevisiae deletion strains, locus YGR252W, strain gcn5, stronger effect = lower value
[23] = S. cerevisiae deletion strains, locus YHR030C, strain SLT2, stronger effect = lower value
[24] = S. cerevisiae deletion strains, locus YHR079C, strain IRE1 (second series), stronger effect = lower value
[25] = S. cerevisiae deletion strains, locus YHR094C, strain hxt1, stronger effect = lower value
[26] = S. cerevisiae deletion strains, locus YHR129C, strain ARP1, stronger effect = lower value
[27] = S. cerevisiae deletion strains, locus YHR200W, strain rpn10, stronger effect = lower value
[28] = S. cerevisiae deletion strains, locus YIL066C, strain RNR3, stronger effect = lower value
[29] = S. cerevisiae deletion strains, locus YIL073C, strain SPO22, stronger effect = lower value
[30] = S. cerevisiae deletion strains, locus YIL125W, strain kgd1, stronger effect = lower value
[31] = S. cerevisiae deletion strains, locus YIR030C, strain dcg1, stronger effect = lower value
[32] = S. cerevisiae deletion strains, locus YJL095W, strain BCK1, stronger effect = lower value
[33] = S. cerevisiae deletion strains, locus YJL134W, strain LCB3, stronger effect = lower value
[34] = S. cerevisiae deletion strains, locus YJL168C, strain set2, stronger effect = lower value
[35] = S. cerevisiae deletion strains, locus YJL187C, strain SWE1 (second series), stronger effect = lower value
[36] = S. cerevisiae deletion strains, locus YJR043C, strain POL32, stronger effect = lower value
[37] = S. cerevisiae deletion strains, locus YKL009W, strain mrt4, stronger effect = lower value
[38] = S. cerevisiae deletion strains, locus YKL068W, stronger effect = lower value
[39] = S. cerevisiae deletion strains, locus YKL085W, strain MDH1 (second series), stronger effect = lower value
[40] = S. cerevisiae deletion strains, locus YKL085W, strain MDH1, stronger effect = lower value
[41] = S. cerevisiae deletion strains, locus YKR001C, strain vps1, stronger effect = lower value
[42] = S. cerevisiae deletion strains, locus YLR039C, strain RIC1, stronger effect = lower value
[43] = S. cerevisiae deletion strains, locus YLR058C, strain SHM2, stronger effect = lower value
[44] = S. cerevisiae deletion strains, locus YLR102C, strain apc9, stronger effect = lower value
[45] = S. cerevisiae deletion strains, locus YLR268W, strain sec22, stronger effect = lower value
[46] = S. cerevisiae deletion strains, locus YLR371W, strain rom2, stronger effect = lower value
[47] = S. cerevisiae deletion strains, locus YLR418C, strain cdc73, stronger effect = lower value
[48] = S. cerevisiae deletion strains, locus YML016C, strain PPZ1, stronger effect = lower value
[49] = S. cerevisiae deletion strains, locus YML032C, strain rad52, stronger effect = lower value
[50] = S. cerevisiae deletion strains, locus YML124C, strain tub3, stronger effect = lower value
[51] = S. cerevisiae deletion strains, locus YMR078C, strain ctf18, stronger effect = lower value
[52] = S. cerevisiae deletion strains, locus YMR223W, strain ubp8, stronger effect = lower value
[53] = S. cerevisiae deletion strains, locus YMR307W, strain GAS1, stronger effect = lower value
[54] = S. cerevisiae deletion strains, locus YNL067W, strain RPL9B, stronger effect = lower value
[55] = S. cerevisiae deletion strains, locus YNL233W, strain BNI4, stronger effect = lower value
[56] = S. cerevisiae deletion strains, locus YNL250W, strain rad50, stronger effect = lower value
[57] = S. cerevisiae deletion strains, locus YNL271C, strain bni1, stronger effect = lower value
[58] = S. cerevisiae deletion strains, locus YNL298W, strain CLA4, stronger effect = lower value
[59] = S. cerevisiae deletion strains, locus YNL307C, strain MCK1, stronger effect = lower value
[60] = S. cerevisiae deletion strains, locus YNR052C, strain pop2, stronger effect = lower value
[61] = S. cerevisiae deletion strains, locus YOL012C, strain htz1
[62] = S. cerevisiae deletion strains, locus YOL147C, strain pex11, stronger effect = lower value
[63] = S. cerevisiae deletion strains, locus YOR061W, strain CKA2, stronger effect = lower value
[64] = S. cerevisiae deletion strains, locus YOR069W, strain VPS5, stronger effect = lower value
[65] = S. cerevisiae deletion strains, locus YOR136W, strain idh2, stronger effect = lower value
[66] = S. cerevisiae deletion strains, locus YOR144C, strain elg1, stronger effect = lower value
[67] = S. cerevisiae deletion strains, locus YOR184W, strain ser1, stronger effect = lower value
[68] = S. cerevisiae deletion strains, locus YOR316C, strain cot1, stronger effect = lower value
[69] = S. cerevisiae deletion strains, locus YPL241C, strain CIN2, stronger effect = lower value
[70] = S. cerevisiae deletion strains, locus YPR119W, strain clb2, stronger effect = lower value
[71] = S. cerevisiae deletion strains, locus YPR141C, strain kar3, stronger effect = lower value
[72] = S. cerevisiae deletion strains, locus YPR163C, strain tif3, stronger effect = lower value
[73] = S. cerevisiae deletion strains, locus YPR167C, strain met16, stronger effect = lower value
[74] = S. cerevisiae deletion strains, strain wtn01, stronger effect = lower value

Measured: normalized growth

COc1ccc(CC2c3cc(OC)c(OC)cc3CCN2C)cc1OC (stereo not given)
inactive: S. cerevisiae deletion strains, locus YAL013W, strain DEP1, stronger effect = lower value 0.984 | [1] 1.05 | [2] 0.969 | [3] 0.988 | [4] 0.997 | [5] 0.964 | [6] 0.961 | S. cerevisiae deletion strains, locus YDL134C, strain PPH21, stronger effect = lower value 0.981 | [7] 0.951 | [8] 0.994 | [9] 1.01 | S. cerevisiae deletion strains, locus YDR150W, strain NUM1, stronger effect = lower value 0.974 | [10] 0.941 | [11] 1.02 | [12] 0.992 | [13] 0.974 | S. cerevisiae deletion strains, locus YEL061C, strain CIN8, stronger effect = lower value 0.988 | [14] 0.987 | [15] 1 | [16] 0.997 | [17] 0.976 | [18] 1.01 | [19] 0.978 | [20] 0.967 | [21] 0.957 | S. cerevisiae deletion strains, locus YGR229C, strain SMI1, stronger effect = lower value 0.997 | [22] 1.08 | [23] 1 | [24] 0.99 | [25] 0.988 | [26] 0.987 | [27] 0.982 | [28] 0.971 | [29] 1.02 | [30] 0.983 | [31] 0.979 | [32] 0.985 | [33] 0.993 | [34] 0.98 | [35] 0.959 | [36] 1.03 | S. cerevisiae deletion strains, locus YJR075W, strain HOC1, stronger effect = lower value 0.926 | [37] 0.995 | [38] 0.99 | [39] 0.97 | [40] 0.97 | S. cerevisiae deletion strains, locus YKL190W, strain CNB1, stronger effect = lower value 0.978 | [41] 1 | [42] 0.959 | [43] 0.973 | [44] 0.978 | S. cerevisiae deletion strains, locus YLR262C, strain YPT6, stronger effect = lower value 0.951 | [45] 0.953 | S. cerevisiae deletion strains, locus YLR330W, strain CHS5, stronger effect = lower value 0.998 | S. cerevisiae deletion strains, locus YLR342W, strain FKS1 (second series), stronger effect = lower value 1.05 | [46] 0.993 | [47] 0.955 | [48] 0.988 | [49] 1 | [50] 0.993 | [51] 0.989 | [52] 0.948 | S. cerevisiae deletion strains, locus YMR263W, strain SAP30, stronger effect = lower value 0.96 | [53] 1.1 | [54] 0.959 | S. cerevisiae deletion strains, locus YNL128W, strain TEP1, stronger effect = lower value 0.945 | S. cerevisiae deletion strains, locus YNL153C, strain GIM3, stronger effect = lower value 0.947 | [55] 0.979 | [56] 0.97 | [57] 0.987 | [58] 0.978 | [59] 0.998 | S. cerevisiae deletion strains, locus YNL322C, strain KRE1, stronger effect = lower value 0.982 | [60] 0.991 | S. cerevisiae deletion strains, locus YOL006C, strain TOP1, stronger effect = lower value 0.936 | [61] 0.876 | [62] 0.991 | [63] 0.964 | [64] 0.994 | [65] 0.994 | [66] 0.993 | [67] 1.03 | [68] 0.975 | S. cerevisiae deletion strains, locus YPL055C, strain LGE1, stronger effect = lower value 0.935 | [69] 0.99 | [70] 0.995 | [71] 0.968 | [72] 0.984 | [73] 0.979 | [74] 0.934 | S. cerevisiae strains, strain wild type, stronger effect = lower value 0.987

COc1cc(OC)c2c(c1)OC(c1ccc(OC)c(OC)c1)C(O)C2 (stereo not given)
inactive: [1] 1.04 | [2] 1.01 | [3] 1.03 | [4] 1.08 | [5] 1.11 | [6] 1.02 | [7] 1.03 | [8] 1.02 | [9] 0.991 | [10] 1.04 | [11] 1.03 | [12] 1 | [13] 1.03 | [14] 1.01 | [15] 0.999 | [16] 1 | [17] 1.03 | [18] 1.02 | [19] 1.06 | [20] 1.04 | [21] 1.05 | [22] 1.05 | [23] 1.02 | [24] 1.02 | [25] 1.01 | [26] 1.02 | [27] 1.04 | [28] 1.02 | [29] 1.16 | [30] 1.02 | [31] 1.02 | [32] 1.07 | [33] 1.01 | [34] 1.01 | [35] 1.05 | [36] 1.06 | [37] 1.04 | [38] 0.998 | [39] 1.01 | [40] 1.01 | [41] 1.03 | [42] 1.17 | [43] 1.03 | [44] 1.01 | [45] 1.01 | [46] 1.05 | [47] 1.04 | [48] 1.01 | [49] 1.02 | [50] 1 | [51] 1.02 | [52] 1.02 | [53] 1.22 | [54] 1.01 | [55] 1.05 | [56] 1.05 | [57] 1.01 | [58] 1.03 | [59] 1.01 | [60] 1.05 | [61] 1.04 | [62] 1.03 | [63] 1.01 | [64] 1.02 | [65] 1.02 | [66] 1.01 | [67] 1.02 | [68] 1.03 | [69] 1.02 | [70] 1.01 | [71] 1.02 | [72] 1.02 | [73] 1.04 | [74] 1.03
